Drawing on PubChem BioAssay AID624417 (National Center for Advancing Translational Sciences (NCATS), 2012), this text covers Potency for 96 compounds.

Screen size: about 410,000 compounds; about 6,400 (1.6%) were called active. Roughly 20% stayed inconclusive and do not appear here. Calls follow the shape of the dose curve; as a rule, active = well fitted inhibition curve with a large enough effect; inconclusive = small, poorly fitted or top-dose-only effect; inactive = no such curve, though single readings can be large or run the other way. What follows is part of a selection rich in actives, with near analogues and random picks from the rest. Entries that show only a call come without a potency.
Potency is read from the fitted curve at half-maximal effect.

Sequence of Glucagon-like peptide 1 receptor (Homo sapiens) (P43220 whole entry, looked up): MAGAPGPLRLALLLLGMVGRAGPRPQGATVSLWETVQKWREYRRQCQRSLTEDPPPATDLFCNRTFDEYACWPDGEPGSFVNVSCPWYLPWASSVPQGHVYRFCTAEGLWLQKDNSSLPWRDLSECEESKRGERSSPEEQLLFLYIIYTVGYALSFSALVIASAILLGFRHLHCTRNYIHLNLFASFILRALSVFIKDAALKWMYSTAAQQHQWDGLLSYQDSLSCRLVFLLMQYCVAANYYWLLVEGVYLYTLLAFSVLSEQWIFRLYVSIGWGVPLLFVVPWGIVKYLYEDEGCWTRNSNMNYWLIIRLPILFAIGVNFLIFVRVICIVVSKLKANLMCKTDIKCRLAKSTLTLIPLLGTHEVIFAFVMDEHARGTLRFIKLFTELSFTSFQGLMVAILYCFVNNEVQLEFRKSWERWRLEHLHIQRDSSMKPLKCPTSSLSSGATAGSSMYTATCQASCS

This experiment concerns the target Glucagon-like peptide 1 receptor (Homo sapiens) (UniProt P43220). Nature of the experiment: qHTS of GLP-1 Receptor Inverse Agonists (Inhibition Mode). Also: nearly all actives have a fitted effect of over 55% in size. The settings on record: HEK293 GLP-1R CRE-luciferase, luminescence, 24 h, GLP-1R form is constitutively active; series mostly up to 38.3 µM. From the text:
The overall goal of this project was to develop a novel assay for discovering small molecule ligands for class B1 G protein-coupled receptors (GPCRs). Very few agonists (or inverse agonists in inhibition mode) with generally weak activity for this entire group of physiologically important receptors are known to date. To establish proof-of-principle that this critical bottleneck can be overcome with a suitable screening approach, our studies focused on the class B1 receptor for glucagon-like peptide-1 (GLP-1R), a potential therapeutic target for diabetes and neurodegenerative disease. The assay was developed using a cell-based functional readout. Toward this goal, stably transfected HEK293 cell clones were established that co-express (i) a cAMP-responsive luciferase reporter gene, and (ii) constitutively active GLP-1R that upon ligand interaction inhibit (inverse agonists) the luciferase activity. In addition, two control cell lines were developed: (i) one that express only the cAMP-responsive reporter gene to enable initial exclusion of GLP-1R independent effects of candidate probes; and (ii) one with the reported gene cloned with another constitutively active orphan receptor GPR119 to enable exclusion of GLP-1R independent inhibitor effects of candidate inverse agonists. To that end, this assay was optimized for 1536-well format and screened against the MLSMR. […] NIH Molecular Libraries Probe Production Network [MLPCN] NIH Chemical Genomics Center [NCGC] Grant: NS064851 PI Name: Martin Beinborn, Tufts Medical Center
Six ul of cell suspension (200 cells/uL in DMEM + 10% Nu serum + 1% pen-strep) is dispensed in a white solid 1536-well plate. The plates are incubated for 12 hours at 37 deg C at 5% CO2 followed by addition of 23 nL compounds. After 24 hr incubation at 37 deg C and 5% CO2, 3 uL of luciferase assay detection reagent is added. A luminescence read is obtained on the PerkinElmer Viewlux after 12 min incubation at room temperature.
In general terms: qHTS replaces the single test concentration by a dilution series.
Consider `O=C(Nc1cccc(Cc2ccccc2)c1)Nc1ccc2nc([C@@H]3O[C@H](CO)[C@@H](O)[C@H](O)[C@H]3O)[nH]c2c1`, for which the Potency result is “inactive”.

As for `CCN(CC)S(=O)(=O)c1ccc(-c2cn3ccc(C)cc3n2)cc1`, the Potency result is “inactive”. Take `C=CCn1c2c(c3ccccc31)CCC2`: the Potency entry is “inactive”. The result for `COC(=O)c1ccc2nc(-c3ccc(C)cc3)c(Cc3ccc(OC)cc3C)n2c1` reads “inactive”; that for `COC(=O)c1ccc2nc(-c3cccc(Br)c3)c(Cc3ccccc3C(F)(F)F)n2c1`, “inactive”; that for `CC(=O)Nc1c(-c2ccc(C)cc2)nc2ccc(Cl)cn12`, “inactive”.

`Cc1ccc(S(=O)(=O)c2c(COC(=O)c3cccc(Cl)c3)c(-c3ccccc3)nn2C)cc1`: the Potency entry was “inactive”.

For `COc1ccc(C(=O)NC(=S)Nc2ccccc2N2CCN(S(C)(=O)=O)CC2)cc1OC`, the Potency result was “inactive”.

`Cc1ccc(NC(=O)Cc2ccc(NC(=O)N3CCCCc4ccccc43)cc2)cc1`: the Potency was 7.94 µM (active). On to `CCc1nc2c(OCCOc3ccccc3)cccn2c1N(C)C(=O)c1ccc(OC)cc1`, for which the Potency entry is “inactive”. Turning to `O=[N+]([O-])c1ccc(C(S(=O)(=O)Cc2ccccc2)S(=O)(=O)Cc2ccccc2)cc1`, the Potency entry was “inactive”. Turning to `CCn1c(C(O)c2cc(OC)ccc2OC)nc2ccccc21` (stereo unspecified), the Potency result is “inactive”. The result for `CCOc1ccc(NC(=O)c2nc(SCC)ncc2Cl)cc1` reads “inactive”; that for `CN(Cc1ccccc1)C(=O)CCC1CCN(C(=O)c2ccco2)CC1`, “inactive”; that for `Cc1cc(Nc2ccc(C)c(C)c2)n2ncnc2n1`, “inactive”.

For `C[C@H](NC(=O)OC(C)(C)C)c1nnc(SCC(=O)Nc2ccc(Br)cc2)o1`, the Potency entry is “inactive”. Turning to `COc1cccc(NC(=O)N2CCCC2C(=O)NC2CCCCC2)c1` (stereo unspecified), the Potency entry is “inactive”. Regarding `CC(C)(C)OC(=O)N[C@H](C(=O)OC(C)(C)C)c1ccc(Br)cc1`, the Potency is 10 µM (active). `Cc1c(NC(=O)CSc2cccc3cccnc23)c(=O)n(-c2ccccc2)n1C`: the Potency is 5.62 µM (active). Take `CCN1C(=O)[C@H]2[C@@H](c3ccc(-c4ccc(OC)cc4)cc3)N[C@@](Cc3ccccc3)(C(=O)OC)[C@H]2C1=O`: the Potency entry was “inactive”. `Cc1ccc(S(=O)(=O)NN=C2CC(C)(C)CC(=O)C2(C)C)cc1`: the Potency result was “inactive”. Regarding `COc1ccc([C@H]2C[C@@H](n3cc(COC(=O)c4ccccc4)nn3)[C@H](O)CN2C(=O)c2cccs2)cc1`, the Potency result was “inactive”.

For `CC1=C(C(=O)N(C)C)CC(CC(=O)NCCN2CCOCC2)C(=O)N1Cc1ccccc1` (stereo unspecified), the Potency result is “inactive”. The result for `COc1cc(OC)cc(C(=O)NC2CCN(C(=O)N3c4ccccc4Sc4ccccc43)CC2)c1` reads 10 µM (active).

As for `O=C(CCNC(=O)c1ccccc1Cl)NCc1ccco1`, the Potency entry is “inactive”. The result for `Cc1cccc(N2CC(C(=O)Nc3ccccc3N3CCCC3)CC2=O)c1C` (stereo unspecified) reads “inactive”. For the compound `Cc1cccn2c(=O)c3cc(C(=O)NCCN4CCOCC4)c(=N)n(Cc4cccnc4)c3nc12`, the Potency was 3.98 µM (active).

As for `CC1(C)CN(Cc2cccnc2)C(=O)[C@H]1CC(=O)Nc1ccc(Br)cc1`, the Potency entry was “inactive”. On to `O=C(CCc1ccccc1)NCc1ccc2c(c1)CCN2C(=O)c1ccccc1`, for which the Potency entry is “inactive”.

As to `CCc1nc2c(OCCOc3ccccc3)cccn2c1N(C)C(=O)c1ccccc1F`, the Potency result was “inactive”. As for `Cn1nc(-c2ccccc2)c(CO)c1Sc1ccccc1`, the Potency entry was “inactive”. In the case of `O=S(=O)(Cc1ccc(Cl)cc1Cl)c1ccc(Cl)cc1`, the Potency was 12.6 µM (active). As for `CCCCN1C(=O)C(CC(=O)NCc2cccs2)CC(C(=O)N2CCOCC2)=C1C` (stereo unspecified), the Potency result was “inactive”. For `COc1ccc(CN2C(=O)C(CC(=O)NC3CCCCC3)CC(C(=O)N3CCOCC3)=C2C)cc1` (stereo unspecified), the Potency entry is “inactive”.

On to `CC(C)CN1CCC1(C)C(=O)Nc1ccc(OC(F)F)cc1` (stereo unspecified), for which the Potency entry was “inactive”. In the case of `Cc1nnc(SC(C)C(=O)c2c[nH]c3ccccc23)n1C1CC1` (stereo unspecified), the Potency entry is “inactive”. On to `CCOC(=O)c1cnn2c(SC)ncnc12`, for which the Potency entry is “inactive”. For the compound `Cc1cccc(-c2cnc(C(O)c3cc(C)cc(C)c3)[nH]2)c1` (stereo unspecified), the Potency result was “inactive”. The result for `N#Cc1ccc(C(C(=O)NCc2ccccc2)n2c(=O)c(-c3ccco3)nc3ccccc32)cc1` (stereo unspecified) reads “inactive”; that for `O=C(Nc1ccccc1N1CCCC1)c1ccc2ccccc2c1`, “inactive”; that for `Cc1ccccc1-c1ccc2c(c1)O[C@@H](CN(C)Cc1ccc(C(=O)O)cc1)[C@@H](C)CN([C@H](C)CO)S2(=O)=O`, “inactive”. For `COc1ccc(C(CNC(=O)CSc2ccccc2)N2CCOCC2)cc1` (stereo unspecified), the Potency result was “inactive”.

As to `O=C1c2ccccc2C(c2nc3ccccc3[nH]2)N1c1ccccc1` (stereo unspecified), the Potency entry is “inactive”. On to `Cc1oc2c(F)c(F)c(F)c(F)c2c1S(=O)(=O)Nc1cccc(C(F)(F)F)c1`, for which the Potency is 3.98 µM (active).

`CC(C)(C)OC(=O)Nc1ccc([C@@H](NC(=O)OC(C)(C)C)C(=O)OC(C)(C)C)cc1`: the Potency entry was “inactive”. For `CCOc1ccc(Cl)cc1-c1cc(C(=O)NCc2cccs2)[nH]n1`, the Potency result was “inactive”. For `COc1cccc(CN(C)C(=O)CC[C@H]2O[C@@H](n3cnc4c(NC(=O)c5ccccc5)ncnc43)[C@H](O)[C@@H]2O)c1`, the Potency entry was “inactive”. With `O=C(Cc1ccc(-c2ccccc2)cc1)NC(c1ccccc1)c1ccccc1`, the Potency result is “inactive”. As for `OC(c1ccc(Cl)c(F)c1)c1ncc(-c2ccccc2Cl)[nH]1` (stereo unspecified), the Potency entry is “inactive”. Consider `CCCCNC(=O)N(O)C1N(/N=C/c2ccccc2O)C(=S)SC1(C)C` (stereo unspecified), for which the Potency is 11.2 µM (active).

Consider `Cc1ccc(C(=O)N/C(=C/c2ccc(-c3cccc([N+](=O)[O-])c3)o2)C(=O)NCCCN(C)C)cc1`, for which the Potency was 10 µM (active).

On to `Cc1ccn2c(-c3csc(Nc4ccc(C(=O)O)cc4)n3)c(C)nc2c1`, for which the Potency entry is “inactive”. For the compound `CC1Oc2ccccc2N(Cc2cccnc2)C1=O` (stereo unspecified), the Potency entry is “inactive”.

Consider `C=CCOC(=O)N1CCC2CC1c1cc(-c3ccc(OC)cc3)ccc12` (stereo unspecified), for which the Potency was 10 µM (active). For `CCC(=O)Nc1ccc(C(=O)N2CCN(C(=O)c3ccco3)CC2)cc1`, the Potency result was “inactive”.

With `CCn1c(SCC(=O)N2CCCC2=O)nc2ccccc21`, the Potency result was “inactive”. On to `COc1ccc(N2c3ccccc3CN(Cc3ccccc3)[C@@H](C)[C@H]2Cc2ccc(-c3ccccc3)cc2)cc1`, for which the Potency entry is “inactive”. The result for `CCN(CC)CCNC(=O)c1ccc(NC(=O)c2cc(-c3ccncc3)nc3ccccc23)cc1` reads 12.6 µM (active).

Regarding `CC(=O)c1nn(-c2ccc(OC(F)(F)F)cc2)nc1Nc1ccccc1`, the Potency entry is “inactive”. Regarding `COc1ccc(OC)c(C(O)c2ncc(-c3cccc(C(F)(F)F)c3)[nH]2)c1` (stereo unspecified), the Potency entry is “inactive”.

For `COc1ccc(Cl)cc1NC(=O)CN(C)C(=O)c1ccc2n[nH]nc2c1`, the Potency entry was “inactive”. The result for `COc1ccc(C(CNC(=O)c2cccc(S(=O)(=O)Nc3ccc(Br)cc3)c2)N(C)C)cc1` (stereo unspecified) reads 10 µM (active); that for `c1ccc(-c2nnc(N3CCOCC3)c3ccccc23)cc1`, “inactive”. The result for `CC(C)Nc1nc(N(c2ccccc2)c2ccccc2)nc(-n2ccnc2)n1` reads “inactive”; that for `COc1ccc(CN2C(=O)C(CC(=O)NCc3cccc4ccccc34)CC(C(=O)N3CCOCC3)=C2C)cc1` (stereo unspecified), “inactive”; that for `COCCNC(=S)N/N=C/c1c(C)[nH]c2ccccc12`, “inactive”.

Turning to `COc1cccc(C(NC(C)=O)c2nc(-c3ccccc3OC)cs2)c1` (stereo unspecified), the Potency result was “inactive”. The result for `COc1cccc(-c2nc(CS(=O)(=O)CC(=O)NCCc3ccc(OC)c(OC)c3)c(C)o2)c1` reads “inactive”; that for `C=CC(COCc1ccccc1)N(Cc1ccccc1)S(=O)(=O)c1ccccc1Br` (stereo unspecified), 10 µM (active). Turning to `COc1ccc(-c2nc3ccc(Br)cn3c2Cc2ccc(C)cc2)cc1OC`, the Potency result was “inactive”.

`O=C(NCc1ccc2c(c1)CCN2C(=O)c1ccccc1)Nc1cc(F)ccc1F`: the Potency was 10 µM (active). With `CCN(CC(=O)Nc1cc(Cl)ccc1C)C(=O)Cn1c(=O)cnc2ccccc21`, the Potency entry is “inactive”.

As to `CCCCCCCCN1C(=O)[C@H](CC(=O)NCC23CC4CC(CC(C4)C2)C3)C[C@@]2(C(=O)OC)CCCCC=C12`, the Potency entry was “inactive”.

Turning to `COC(=O)[C@]12CCCCC=C1N(Cc1ccc3c(c1)OCO3)C(=O)[C@H](CC(=O)N1CCOCC1)C2`, the Potency result is “inactive”. As to `OC[C@@H]1CN(Cc2ccc3c(c2)OCO3)C[C@H](n2cnc3c(NCc4ccco4)ncnc32)O1`, the Potency result is “inactive”. With `COc1nc(NC2CCCCC2)nc(N2CCCCCC2)n1`, the Potency is 5.01 µM (active). Regarding `COc1ccc(CCNC(=O)CN(c2ccccc2)S(=O)(=O)c2ccccc2)cc1`, the Potency entry is “inactive”. Regarding `CCCNC(=S)N1CCC(NC(=O)c2ccc(OC)cc2)CC1`, the Potency result is “inactive”.

`COc1ccccc1N1CCN(S(=O)(=O)CCNC(=O)COc2ccc(F)cc2)CC1`: the Potency entry was “inactive”.

In the case of `CC1(C(=O)Nc2cccc(Oc3ccccc3)c2)CCN1Cc1ccccc1Cl` (stereo unspecified), the Potency is 10 µM (active). For the compound `CCCNc1ncnc2c1c(-c1ccccc1)cn2-c1ccc(OCC)cc1`, the Potency is 3.16 µM (active). For the compound `COCOCCn1cc(CN2CCS(=O)(=O)N(Cc3ccc(-c4cccc(N(C)C)c4)cc3)C(CC(C)C)C2=O)nn1` (stereo unspecified), the Potency entry is “inactive”. For `C[C@H](NC(=O)CC[C@H]1O[C@@H](n2ccc(=O)[nH]c2=O)[C@H](O)[C@@H]1O)c1cccc2ccccc12`, the Potency result is “inactive”. The result for `CC1CCc2sc(C(=O)N/N=C/C3CCCCC3)cc2C1` (stereo unspecified) reads “inactive”; that for `COc1ccc(-c2sc3ccccc3c2-c2ccc(OCCN3CCOCC3)cc2)cc1`, “inactive”; that for `Cc1cccc(-c2nc(Nc3ccc(O)cc3)c3ccccc3n2)c1`, 2.82 µM (active). As for `NC(=S)N/N=C/c1coc2cc(Cl)ccc2c1=O`, the Potency entry is “inactive”.

On to `O=C1NC[C@@H](CCCCN2CCN(CCc3ccc(O)cc3)C(=O)C2=O)N(CC2CCCCC2)C1=O`, for which the Potency entry was “inactive”. For `CCOc1ccccc1-c1cc(C(=O)N2CCOCC2)c2ccccc2n1`, the Potency result was “inactive”. Take `COc1ccc(CN2C(=O)C(CC(=O)NCCCCc3ccccc3)CC(C(=O)N3CCOCC3)=C2C)cc1` (stereo unspecified): the Potency result was “inactive”.

In the case of `O=C(Nc1cccc2cccnc12)c1ccc2sc([C@H]3C[C@H](O)[C@@H](CO)O3)nc2c1`, the Potency result is “inactive”. The result for `O=C(c1[nH]ncc1-c1ccc(Cl)cc1)C1CO1` (stereo unspecified) reads 11.2 µM (active); that for `CCOC1=C2[C@H]([C@H]3C(=O)N(c4ccccc4)C(=O)[C@H]3C1)[C@@H](c1ccccc1)N(S(=O)(=O)c1ccc(C)cc1)[C@H]2c1ccccc1`, “inactive”; that for `COC(=O)c1ccc(NCC(=O)c2ccccc2)cc1`, “inactive”.

As for `COc1ccc(-c2nn(-c3ccccc3)cc2/C=C\C(=O)Nc2ccc(C(=O)O)cc2)cc1`, the Potency result was “inactive”. For the compound `O=C1NC[C@H](Cc2ccc(O)cc2)N(C[C@@H]2CCCN2C[C@H](Cc2ccccc2)N2C[C@H](Cc3ccccc3)N(CC3CCCCC3)C(=O)C2=O)C1=O`, the Potency result is “inactive”.
